Source: PubChem BioAssay AID434970 (Sanford-Burnham Center for Chemical Genomics, 2010)
Out of some 11,000 compounds screened, about 310 (2.8%) were called active. No stated cut-off is given here; in the data, active means activity change below about -85%; inactive means the rest. What follows is part of a selection rich in actives, with near analogues and random picks from the rest.

The molecules below were run on intestinal alkaline phosphatase [Mus musculus] (assay: activators of mouse IAP, confirmation, biochemical, luminescence, single concentration (AID 434970)). Details: purified mouse IAP, CDP-Star luminescence, 30 min, at 10 µM; activation factor: measured here: IAP activation factor, stronger effect = higher value; activity change, negative = activation: stronger effect = lower value.

| SMILES | activation factor | activity change, negative = activation |
| --- | --- | --- |
| Cc1ccc(-c2cc(-c3ccccc3)c3c(N)c(S(C)(=O)=O)sc3n2)cc1 | 0.966 | 3.45% (inactive) |
| COc1ccc(OC)c(NC2=NC3(CCCCC3)N=C(N)N2)c1 | 1.17 | -16.5% (inactive) |
| CC(C)C(=O)Nc1ncc(C(F)(F)F)cc1Cl | 1.02 | -2.1% (inactive) |
| CC(C)CCNC(=O)NC(=O)CSc1nnc(COc2ccccc2Cl)o1 | 1.04 | -4.3% (inactive) |
| O=C(Nc1cccn(Cc2ccc(F)cc2)c1=O)NC1CCCCC1 | 0.962 | 3.75% (inactive) |
| CC1N(O)C(C)(C)C(c2ccccc2)=[N+]1[O-] (configuration not stated) | 1.08 | -7.85% (inactive) |
| Cn1nnnc1SCC(=O)Nc1ccc(Oc2ccccc2)cc1 | 0.952 | 4.85% (inactive) |
| FC(F)(F)c1cccc(NC(=S)NCc2ccc(Cl)cc2)c1 | 1.18 | -18.2% (inactive) |
| S=C(NCc1ccccc1)Nc1ccc(Oc2ccccc2)cc1 | 1.49 | -49% (inactive) |
| CC(=O)NC1=NN(C(C)=O)C(c2cccs2)S1 (configuration not stated) | 1.08 | -8% (inactive) |
| CC(O)c1nc2ccccc2n1Cc1nnc(-c2ccc(Cl)cc2)o1 (configuration not stated) | 0.857 | 14.3% (inactive) |
| Cc1ccc(NC(=O)Nc2ccccc2F)cc1S(=O)(=O)N1CCOCC1 | 1.52 | -51.6% (inactive) |
| c1ccc(-n2nnnc2SCc2cccc3nsnc23)cc1 | 0.908 | 9.2% (inactive) |
| C=CCN1C2CCCC1CC(NC(=O)Nc1cccc(C(C)=O)c1)C2 (configuration not stated) | 0.972 | 2.8% (inactive) |
| COc1ccc(NC(=O)c2ccco2)cc1NC(=O)c1cccc(OC(C)C)c1 | 0.934 | 6.55% (inactive) |
| Cc1cc(C)c2nc(C(F)(F)F)nc(NCCCN3CCCC3=O)c2c1 | 0.947 | 5.35% (inactive) |
| Cc1cc(C)cc(NC(=O)Nc2ccccc2N2CCCCC2)c1 | 2.12 | -112% (active) |
| CSc1cccc(NC(=O)Nc2nc3c(C)cccc3s2)c1 | 1.45 | -45% (inactive) |
| COC(=O)c1sccc1NC(=O)C12CC3CC(CC(C3)C1)C2 | 1.03 | -2.7% (inactive) |
| Cc1cc(C)nc(SCc2nnc(SCC(=O)Nc3ccccc3C)n2Cc2ccco2)n1 | 0.974 | 2.65% (inactive) |
| O=C(Nc1ccccc1)Nc1ccc2c(c1)CCC2 | 1.95 | -94.8% (active) |

| SMILES | activation factor | activity change, negative = activation |
| --- | --- | --- |
| COCCNC(=O)Cn1c(=O)n(Cc2ccco2)c(=O)c2ccccc21 | 1.06 | -6.35% (inactive) |
| CC(C)CC(=O)NC(NC(=S)Nc1sc2c(c1C#N)CCCC2)C(Cl)(Cl)Cl (configuration not stated) | 0.587 | 41.3% (inactive) |
| CCN(CC)S(=O)(=O)c1cccc(NC(=O)c2cc3ccccc3o2)c1 | 0.883 | 11.7% (inactive) |
| COc1ccccc1NC(=O)c1cc(S(=O)(=O)N2CCOCC2)ccc1Cl | 0.877 | 12.2% (inactive) |
| CCOC(=O)CCc1c(C)c(C#N)c2nc3ccccc3n2c1-n1cnc2ccccc21 | 1.02 | -1.8% (inactive) |
| COC(=O)c1ccc(NC(=S)NC2CC3CCC2C3)cc1 (configuration not stated) | 1.56 | -56% (inactive) |
| S=C(NCc1ccccc1)NC1CCCc2ccccc21 (configuration not stated) | 1.87 | -86.8% (inactive) |
| O=S(=O)(c1ccc(F)cc1)N1CCN(CC(O)COCc2cccs2)CC1 (configuration not stated) | 0.928 | 7.2% (inactive) |
| CC(=O)N1CCN(c2ccc(NCc3ccc(C)cc3)cc2)CC1 | 1.09 | -9.45% (inactive) |
| COc1cccc(NC(=O)CN(c2cccc(C(F)(F)F)c2)S(C)(=O)=O)c1 | 1.12 | -12.2% (inactive) |
| Nc1ncnc2c1ncn2[C@@H]1O[C@H](CNC(=O)[C@@H](N)CO)[C@@H](O)[C@H]1O | 0.992 | 0.75% (inactive) |
| O=C(CSc1nnc(-c2cccs2)n1-c1cccc(Cl)c1)c1cccc2c1OCCO2 | 0.901 | 9.9% (inactive) |
| COc1ccc(Nc2nc(N)nc(CSc3nccc(C)n3)n2)cc1 | 1.04 | -3.9% (inactive) |
| CC(=O)c1ccc(NC(=O)CCn2c(=O)oc3ccccc32)cc1 | 1.03 | -3.25% (inactive) |
| Cc1ccc(NC(=O)C2CC(=O)n3c(nc4ccccc43)N2)cc1C (configuration not stated) | 2.2 | -120% (active) |
| CCOC(=O)C1(CC)NC(c2ccco2)C2C(=O)N(c3ccc(C)cc3)C(=O)C21 (configuration not stated) | 1.05 | -4.65% (inactive) |
| Cc1ccc(NC(=O)Nc2ccc(F)c(Cl)c2)cc1 | 1.35 | -35% (inactive) |
| N#Cc1ccc(NC(=O)Nc2ccc(Cl)cc2)cc1 | 1.73 | -72.5% (inactive) |
| CCSc1nc(N)c2c(C)c(C)sc2n1 | 1.11 | -10.9% (inactive) |
| O=C(c1cccs1)N1CCCC(c2ccccc2)C1 (configuration not stated) | 0.929 | 7.1% (inactive) |
| COc1ccc(NC(=O)Nc2ccc3c(c2)N(C)C(=O)CS3)cc1OC | 1.48 | -48.4% (inactive) |

| SMILES | activation factor | activity change, negative = activation |
| --- | --- | --- |
| O=C(Nc1ccccc1Cl)C1CCN(Cc2cnn(-c3ccccc3)c2-n2cccc2)CC1 | 1.02 | -1.6% (inactive) |
| c1coc(C2Nc3cccc4cccc(c34)N2)c1 | 0.307 | 69.3% (inactive) |
| O=C(Nc1nc2ccc(S(=O)(=O)N3CCCCC3)cc2s1)C1CCCO1 (configuration not stated) | 0.96 | 4.05% (inactive) |
| COc1ccc2cc(C[C@@H]3CC[C@@H](CNC(N)=O)O3)ccc2c1 | 0.994 | 0.55% (inactive) |
| COc1ccc(C2=NOC(Cn3nc(-c4ccccc4)cc3C(=O)NCc3ccccc3OC)C2)cc1 (configuration not stated) | 1.68 | -67.7% (inactive) |
| CCN(CC)S(=O)(=O)c1ccc(NC(=O)Nc2cccc(C(F)(F)F)c2)cc1 | 2.03 | -103% (active) |
| Cc1cccc(-n2c(SCC(=O)Nc3ccc4c(c3)OCO4)nnc2-c2ccoc2C)c1 | 1.03 | -2.65% (inactive) |
| COc1cc(NC(=O)c2ccc(F)cc2)c(OC)cc1Cl | 0.929 | 7.05% (inactive) |
| O=C(Nc1cc(Cl)cc(Cl)c1)N1CCCC1 | 1.62 | -62.2% (inactive) |
| COc1ccc(C(=O)Nc2ccc(S(=O)(=O)N3CCCCC3)cc2)cc1 | 1.11 | -11% (inactive) |
| COc1ccc(NC2=C(C(C)=O)C(c3ccc(OC)c(OC)c3)C(C(C)=O)C(C)(O)C2)cc1 (configuration not stated) | 1.08 | -7.85% (inactive) |
| C#CCOCCOCCOCCNc1nc(N2CCN(C(=O)[C@H](Cc3cc4ccccc4[nH]3)n3cc([C@@H](N)C(C)CC)nn3)CC2)nc(N2CCN(C(=O)[C@H](Cc3cc4ccccc4[nH]3)n3cc([C@@H](N)Cc4ccc(O)cc4)nn3)CC2)n1 (some centres not stated) | 1.43 | -42.8% (inactive) |
| Cc1ccc(NC(=O)NCC2CCN(Cc3cc(C)ccc3Cl)CC2)c(C)c1 | 1.87 | -86.8% (active) |
| Cn1cc(CN2CCC(C(=O)Nc3cccc(-c4cccc(F)c4)c3)CC2)cn1 | 2.29 | -129% (active) |
| CCCCN1CC[C@@H]2C=CC[C@H](C(=O)OC)[C@@H]2C1=O | 0.952 | 4.85% (inactive) |
| CCOc1cccc(CN2CCC(n3nccc3NC(=O)CCCc3ccccc3)CC2)c1 | 2.3 | -130% (active) |
| Cc1noc(-c2ccccc2)c1NC(=O)Nc1ccc(Cl)cc1 | 1.7 | -70.2% (inactive) |
| Cc1nn(C(C)C)c(C)c1CN1CCC(C(=O)Nc2cccc(-c3cccc(F)c3)c2)CC1 | 4.89 | -389% (active) |
| O=C(Cn1cnc2c(NCc3ccccc3)ncnc21)NCc1ccc2[nH]ccc2c1 | 1.1 | -9.85% (inactive) |
| Cc1oc(-c2ccc3c(c2)OCCO3)cc1C(=O)NC(CCC(=O)O)C(=O)O (configuration not stated) | 0.95 | 5.05% (inactive) |
| CSCCC(NC(=O)c1ccc(=O)n(C)n1)c1nc2ccccc2[nH]1 (configuration not stated) | 0.931 | 6.9% (inactive) |

| SMILES | activation factor | activity change, negative = activation |
| --- | --- | --- |
| COc1ccccc1C(=O)NCCN1CCN(C(=O)c2ccccc2OC)CC1 | 1.1 | -10.1% (inactive) |
| CCOC(=O)C1=C(C)OC(N)=C(C#N)C1c1cc2cc(C)ccc2nc1N1CCCCC1 (configuration not stated) | 1.02 | -1.65% (inactive) |
| COC(=O)c1ccccc1NC(=O)Nc1ccc2c(c1)OCO2 | 1.08 | -8% (inactive) |
| C=CCn1c(SCC(=O)Nc2cc(C)ccc2OC)nnc1-c1ccco1 | 1.07 | -7.4% (inactive) |
| O=C(NCCc1ccccc1)c1nc2nc(-c3cccs3)cc(C(F)(F)F)n2n1 | 0.956 | 4.4% (inactive) |
| COc1ccc(NC(=O)C2CCN(c3nc(C)cc(C)n3)CC2)cc1 | 0.96 | 4.05% (inactive) |
| O=C(NC[C@@H]1CC[C@@H](Cc2ccc(-c3ccccc3)cc2)O1)Nc1ccc(Br)cc1 | 4.1 | -310% (active) |
| COc1ccc(C(c2nnnn2Cc2cccs2)N2CCN(c3ccc(F)cc3)CC2)cc1OC (configuration not stated) | 0.985 | 1.5% (inactive) |
| Cc1c(Cl)cccc1NC(=S)NCCC(c1ccccc1)c1ccccc1 | 4.75 | -375% (active) |
| COc1ccc(Cc2nnc(NC(=O)C3CCCO3)s2)cc1OC (configuration not stated) | 1.01 | -1.15% (inactive) |
| O=C(Cc1ccc(Cl)cc1)Nc1cccc(S(=O)(=O)N2CCCCC2)c1 | 1.4 | -40.2% (inactive) |
| O=c1ccc(NS(=O)(=O)c2ccc(Cl)cc2)cn1Cc1ccc(Cl)c(Cl)c1 | 0.948 | 5.2% (inactive) |
| CCOc1ccc(C2C(C#N)=C(N)N(c3sc4c(c3C#N)CCCC4)C3=C2C(=O)CCC3)cc1 (configuration not stated) | 0.903 | 9.65% (inactive) |
| FC(F)(F)c1ccc(NC(=S)NCc2ccccc2)cc1 | 1.41 | -41% (inactive) |
| Cc1cc(NC(=O)Nc2cccc(Cl)c2)n(-c2ccccc2)n1 | 1.97 | -97.1% (active) |
| CCOC(=O)c1ccc(NC(=O)NCc2ccccc2OC)cc1 | 1.8 | -79.8% (inactive) |
| CC(=O)Nc1ccc(S(=O)(=O)Nc2cccc(NC(=O)C(C)(C)C)c2)cc1 | 1.12 | -11.8% (inactive) |
| COc1cccc(NC(=O)NCCCCc2ccccc2)c1 | 2.16 | -116% (active) |
